Results reported in the supplement of paper PMC10338343.
± gives the standard deviation. In all, about 6,600 sequences were measured (“pre-steady-state target cleavage rate”: median about 0.07, highest 2% from about 0.72 on). The list comes from a sample in which the highest values are over-represented; it also holds similar and randomly drawn sequences.

system: MIWI (PIWIL1) piRISC loaded with Kctd7 piRNA (30 nt); assay: pre-steady-state target cleavage rate (min^-1); MIWI and MILI are mouse PIWI proteins and EfPiwi is from a freshwater sponge; tags in brackets are library labels; higher = faster piRNA-guided slicing of the target; settings: guide: Kctd7 piRNA 5'p-UGUUAAUCUCUCAGAGAAGGUGACAGUGAU; auxiliary factor: 500 nM mouse GTSF1
Experimental: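 Cleave-'n-Seq: a library of target RNAs (target site embedded in constant flanks, ACAGCATTCCGCGTTAGTGATATCCG... 5' flank; DNA-blocked outside the site) at 0.1 nM was incubated with 1 nM active mouse MILI or MIWI piRISC (synthetic 5'-monophosphorylated piRNA guide) with or without 500 nM mouse GTSF1 at 33 °C for 1 min to 16 h. Uncleaved targets were sequenced and normalised to non-target controls, and the pooled three trials were fitted to a burst-and-steady-state model to give the pre-steady-state cleavage rate (min^-1; k3 is constrained to at most 1e-4). Sequence is the target site only; target names encode pairing extent (gX:gY) and contiguous / 1-mismatch / 2-mismatch / bulge geometry. Fits with R² ≤ 0 are excluded.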

Q: For UAGUGUGUCACGAACUCUGAGAGAUUAACA, which “pre-steady-state target cleavage rate” value is on record?
A: 0.0752 ± 0.0083

Q: Which “pre-steady-state target cleavage rate” value does the source give for UAGUGAGUCUCCUUCUCUGAGAGAUUUACA here?
A: 0.0124 ± 0.0051

Q: Which “pre-steady-state target cleavage rate” value does the source give for UACACUCUCACCUUCACUGAGAGAUUAACA here?
A: 0.256 ± 0.02

Q: For UUCACUGUCACCUUCUCUGAGUAGAUUAACA, which “pre-steady-state target cleavage rate” value is on record?
A: 0.0213 ± 0.0063

Q: For UAGACUGUCACCUUCUCUCUGAGAUUAACA, which “pre-steady-state target cleavage rate” value is on record?
A: 0.0118 ± 0.0026

Q: How did the “pre-steady-state target cleavage rate” value turn out when AACACUGUCACCUUCUCUGAGAGAUUAUGA was run?
A: 0.101 ± 0.021

Q: UUCACUGUCACCAUCUCUGAGAGAUUAAGA was tested. Which “pre-steady-state target cleavage rate” value did it give?
A: 0.134 ± 0.025

Q: UAGUCUGACACCUUGUCUGAGAGAUUAACA was tested. Which “pre-steady-state target cleavage rate” value did it give?
A: 0.164 ± 0.022

Q: Which “pre-steady-state target cleavage rate” value does the source give for UUCACUGUCACCUUCUCUGAGAGUUUAUCA here?
A: 0.27 ± 0.061

Q: How did the “pre-steady-state target cleavage rate” value turn out when UUCACUGUGACCUUCUCUGAGAGAUUAUGA was run?
A: 0.119 ± 0.021

Q: ACCACUGUCACCUUCUCUGAGAGAUUAACA was tested. Which “pre-steady-state target cleavage rate” value did it give?
A: 0.715 ± 0.039

Q: UUCACACUCACCUUCUCUGAGAGAUUUUGA was tested. Which “pre-steady-state target cleavage rate” value did it give?
A: 0.0972 ± 0.024

Q: For AUCACUGUCACGUUCUCUCAGAGAUUAACA, which “pre-steady-state target cleavage rate” value is on record?
A: 0.0868 ± 0.0082

Q: With UACACUGUCACCUGCUCUGAGAGAUUAACA as the sequence, how does the “pre-steady-state target cleavage rate” value read?
A: 0.571 ± 0.03

Q: UUCACUGUCACGCUUCUCUGAGAGAUUAACA was tested. Which “pre-steady-state target cleavage rate” value did it give?
A: 0.51 ± 0.02

Q: Which “pre-steady-state target cleavage rate” value does the source give for AUCACUGGUCACCUUCUCUGAGAGAUUAACA here?
A: 0.742 ± 0.047

Q: How did the “pre-steady-state target cleavage rate” value turn out when UAGUGUGUCACCUUCUCUGAGACAUAAACA was run?
A: 0.0331 ± 0.0077

Q: How did the “pre-steady-state target cleavage rate” value turn out when UUCACUGUUCACCUUCUCUGAGAGAUUAACA was run?
A: 0.633 ± 0.036

Q: For UACACUGUCACCUUCACUGAGAGAUUUUGA, which “pre-steady-state target cleavage rate” value is on record?
A: 0.302 ± 0.099

Q: How did the “pre-steady-state target cleavage rate” value turn out when AUCACUCACACCUUCUCUGAGAGAUUAACA was run?
A: 0.587 ± 0.027

Q: How did the “pre-steady-state target cleavage rate” value turn out when UACACUGUCACGAACUCUGAGAGAUUAACA was run?
A: 0.131 ± 0.019

Q: For UAGACUGUGACCAUCUCUGAGAGAUUAACA, which “pre-steady-state target cleavage rate” value is on record?
A: 0.359 ± 0.025

Q: With UACUCUGUCACCUUCUGUGAGAGAUUAACA as the sequence, how does the “pre-steady-state target cleavage rate” value read?
A: 0.533 ± 0.025

Q: For UUCCCUGUCACCUUCUCUGAGAGAUUAACA, which “pre-steady-state target cleavage rate” value is on record?
A: 0.502 ± 0.037

Q: With UAGACUGUCACCUUCUCUGAGAGGAUUAACA as the sequence, how does the “pre-steady-state target cleavage rate” value read?
A: 0.369 ± 0.036

Q: How did the “pre-steady-state target cleavage rate” value turn out when AACUCUGUCACCUUCUCUGAGAGAUUAACA was run?
A: 0.715 ± 0.034

Q: UAGACUGUACCUUCUCUGAGAGAUUAACA was tested. Which “pre-steady-state target cleavage rate” value did it give?
A: 0.572 ± 0.044

Q: AUCACUGACACCUUCUCUGAGAGUUUAACA was tested. Which “pre-steady-state target cleavage rate” value did it give?
A: 0.644 ± 0.16

Q: AUCACUGUCACCUCUCUCUGAGAGAUUAACA was tested. Which “pre-steady-state target cleavage rate” value did it give?
A: 0.515 ± 0.031

Q: With AUCACUGUCACCUUCACUGAGUGAUUAACA as the sequence, how does the “pre-steady-state target cleavage rate” value read?
A: 0.0332 ± 0.007

Q: With UUCAGUGUCAGCUUCUCUGAGAGAUUAACA as the sequence, how does the “pre-steady-state target cleavage rate” value read?
A: 0.609 ± 0.032

Q: For AUCACUGACACCAUCUCUGAGAGAUUAACA, which “pre-steady-state target cleavage rate” value is on record?
A: 0.603 ± 0.037

Q: UUCACUCUCACCAUCUCUGAGAGAUUAACA was tested. Which “pre-steady-state target cleavage rate” value did it give?
A: 0.465 ± 0.024

Q: With UUACUGUCACCUUCUCUGAGAGAUUAACA as the sequence, how does the “pre-steady-state target cleavage rate” value read?
A: 0.743 ± 0.041

Q: For AUACUGUCACCUUCUCUGAGAGAUUAACA, which “pre-steady-state target cleavage rate” value is on record?
A: 0.756 ± 0.043

Q: With UAGUGUGUCACCUUGUCUGAGAGAUUUUGA as the sequence, how does the “pre-steady-state target cleavage rate” value read?
A: 0.00982 ± 0.0057

Q: With UAGUCUCUCACCAUCUCUGAGAGAUUAACA as the sequence, how does the “pre-steady-state target cleavage rate” value read?
A: 0.0365 ± 0.0075

Q: Which “pre-steady-state target cleavage rate” value does the source give for AUCACAGUCACGUUCUCUGAGAGAUUAACA here?
A: 0.737 ± 0.026

Q: For UUCACUGUCACCGUCUCUGAGAGAUUAACA, which “pre-steady-state target cleavage rate” value is on record?
A: 0.509 ± 0.022

Q: UUGACUGUCACCUUCUCUGAGAGAUUAACA was tested. Which “pre-steady-state target cleavage rate” value did it give?
A: 0.777 ± 0.042

Q: Which “pre-steady-state target cleavage rate” value does the source give for AUGACUGUCACCUUCACUGAGAGAUUAACA here?
A: 0.541 ± 0.032

Q: Which “pre-steady-state target cleavage rate” value does the source give for UUAACUGUCACCUUCUCUGAGAGAUUAACA here?
A: 0.581 ± 0.022

Q: Which “pre-steady-state target cleavage rate” value does the source give for UAGUGACAGUCCUUACUCUGAGAGAUUAACA here?
A: 0.0326 ± 0.0043

Q: For AUCACUGUCAACCUUCUCUGAGAGAUUAACA, which “pre-steady-state target cleavage rate” value is on record?
A: 0.269 ± 0.021

Q: Which “pre-steady-state target cleavage rate” value does the source give for AUCAGACUCACCUUCUCUGAGAGAUUAAGA here?
A: 0.159 ± 0.028

Q: How did the “pre-steady-state target cleavage rate” value turn out when UUCACAGUCACCUUCUCUGAGAGAUUAACA was run?
A: 0.656 ± 0.027

Q: For UACACUGUCACCUUCUCUGAGAGUUUAUCA, which “pre-steady-state target cleavage rate” value is on record?
A: 0.137 ± 0.041

Q: With AUCACUGUCAUCUUCUCUGAGAGAUUAACA as the sequence, how does the “pre-steady-state target cleavage rate” value read?
A: 0.827 ± 0.041

Q: UAGUGAGUCACCUUAUCUGAGAGAUUAACA was tested. Which “pre-steady-state target cleavage rate” value did it give?
A: 0.363 ± 0.02

Q: How did the “pre-steady-state target cleavage rate” value turn out when UUCACUGUCACCUUCUCUGAAGAGAUUAACA was run?
A: 0.019 ± 0.0081

Q: How did the “pre-steady-state target cleavage rate” value turn out when UUCACUGUCUGCUUCUCUGAGAGAUUAACA was run?
A: 0.639 ± 0.038

Q: For UACACUGUCACCUUGCUCUGAGAGAUUAACA, which “pre-steady-state target cleavage rate” value is on record?
A: 1.01 ± 0.17

Q: With UAGACUGUCACCUUCUCUGUGACAUUAACA as the sequence, how does the “pre-steady-state target cleavage rate” value read?
A: 0.0186 ± 0.0033

Q: For UAGACUGUCACAUUCUCUGAGAGAUUAACA, which “pre-steady-state target cleavage rate” value is on record?
A: 0.77 ± 0.051

Q: “UACACUGUCACCUUCUCUGAGAGAUUAACA [g2:g28:cont:t1A]” was tested. Which “pre-steady-state target cleavage rate” value did it give?
A: 0.563 ± 0.039

Q: Which “pre-steady-state target cleavage rate” value does the source give for UAGUGUGUCACCUUCUCUGAGAGUUUAUCA here?
A: 0.232 ± 0.056

Q: With UAGUCUUUCACCUUCUCUGAGAGAUUAACA as the sequence, how does the “pre-steady-state target cleavage rate” value read?
A: 0.265 ± 0.015

Q: With UUCACUGUCACCUUCUCUGAGAGUUUUACA as the sequence, how does the “pre-steady-state target cleavage rate” value read?
A: 0.559 ± 0.12

Q: Which “pre-steady-state target cleavage rate” value does the source give for UAGUGUGUCUCCUUCUCUGACAGAUUAACA here?
A: 0.386 ± 0.03

Q: For AUCACUAGUCACCUUCUCUGAGAGAUUAACA, which “pre-steady-state target cleavage rate” value is on record?
A: 0.724 ± 0.04

Q: Which “pre-steady-state target cleavage rate” value does the source give for UACACUGUCACCUCCUCUGAGAGAUUAACA here?
A: 0.731 ± 0.026

Q: Which “pre-steady-state target cleavage rate” value does the source give for UAGACUGUCACCUUCUCUCAGAGUUUAACA here?
A: 0.0473 ± 0.0063

Q: How did the “pre-steady-state target cleavage rate” value turn out when UAGUCUGUCACCAUCUCUGAGAGAUUAAGA was run?
A: 0.0769 ± 0.013

Q: How did the “pre-steady-state target cleavage rate” value turn out when UAGUGACAGACCUUCUCUGUGAGUUUAACA was run?
A: 0.0139 ± 0.0037

Q: For UAGUGACUCACCUUCUCUGAGAGAUAUACA, which “pre-steady-state target cleavage rate” value is on record?
A: 0.143 ± 0.019

Q: How did the “pre-steady-state target cleavage rate” value turn out when AUCACUGUCACCUUCUCUCUGAGAUUAACA was run?
A: 0.0402 ± 0.0095

Q: For UAGUGUGUCACCUUCUCUGACUCAUUUUGA, which “pre-steady-state target cleavage rate” value is on record?
A: 0.0047 ± 0.0045

Q: For UAGUGACAGACCUUCCUCUGAGAGAUUAACA, which “pre-steady-state target cleavage rate” value is on record?
A: 0.0189 ± 0.004

Q: Which “pre-steady-state target cleavage rate” value does the source give for AUGCACUGUCACCUUCUCUGAGAGAUUAACA here?
A: 0.775 ± 0.056

Q: With AUGAGUGUCACCUUCUCUGAGAGAUUAACA as the sequence, how does the “pre-steady-state target cleavage rate” value read?
A: 0.706 ± 0.032

Q: Which “pre-steady-state target cleavage rate” value does the source give for UUUACUGUCACCUUCUCUGAGAGAUUAACA here?
A: 0.708 ± 0.026

Q: For UAGUGAGUCAGCCUUCUCUGAGAGAUUAACA, which “pre-steady-state target cleavage rate” value is on record?
A: 0.176 ± 0.02

Q: For UAGACUGUCAGCCUUCUCUGAGAGAUUAACA, which “pre-steady-state target cleavage rate” value is on record?
A: 0.231 ± 0.024

Q: How did the “pre-steady-state target cleavage rate” value turn out when UUCACCUGUCACCUUCUCUGAGAGAUUAACA was run?
A: 0.73 ± 0.033

Q: With AACACUGUCAGCUUCUCUGAGAGAUUAACA as the sequence, how does the “pre-steady-state target cleavage rate” value read?
A: 0.753 ± 0.039
